Test results: PubChem BioAssay (NCI)
The panel holds about 79,000 compounds, 15% with a hit somewhere; the sample as a whole holds those more often. Rule as the data show it: active = growth inhibition above about 70%; inactive = the rest.

Assays:
[1] = NCI Yeast Anticancer Drug Screen. Data for the rad50 strain (AID 155);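 also: 0% = growth of vehicle-only cultures of the same strain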; conditions: S. cerevisiae rad50 strain growth inhibition; at 50.0 µM; hits give high values
Summary of the method: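 Readout: growth inhibition relative to vehicle-treated cultures. Compound exposure was carried out in a genetically defined yeast strain deficient in DNA damage repair.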

[2] = NCI Yeast Anticancer Drug Screen. Data for the mec2-1 strain (AID 157); conditions: S. cerevisiae mec2-1 strain, at 50.0 µM, hits give high values
Summary of the method: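 mec2-1 yeast strain, carrying an alteration in DNA damage repair or cell cycle control, was exposed to compounds; growth inhibition was measured relative to vehicle-treated controls.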

[3] = NCI Yeast Anticancer Drug Screen. Data for the sgs1 mgt1 strain (AID 161);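 also: 0% = growth of cultures given vehicle only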; conditions: S. cerevisiae sgs1 mgt1 strain, at 50.0 µM, hits give high values
Summary of the method: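 Compounds are added to genetically altered yeast, and growth is compared with cultures given vehicle alone to give percent inhibition.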

[4] = NCI Yeast Anticancer Drug Screen. Data for the cln2 rad14 strain (AID 165);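 also: 0% = growth equal to vehicle treated cultures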; conditions: S. cerevisiae cln2 rad14 strain, at 50.0 µM, hits give high values
Summary of the method: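 Yeast carrying cln2 and rad14 alterations (cell cycle control and DNA damage repair) were exposed to compounds. Growth inhibition was measured against vehicle-treated controls.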

[5] = NCI Yeast Anticancer Drug Screen. Data for the bub3 strain (AID 167); conditions: S. cerevisiae bub3 mutant strain, at 50.0 µM, hits give high values
Summary of the method: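 Readout: yeast growth inhibition, expressed relative to vehicle-only wells. The test organism is a mutant strain from a panel with lesions in DNA repair or checkpoint genes.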

[6] = NCI Yeast Anticancer Drug Screen. Data for the mlh1 rad18 strain (AID 175); conditions: S. cerevisiae mlh1 rad18 strain growth inhibition; at 50.0 µM; hits give high values
Summary of the method: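 Growth inhibition of the yeast strain was measured after compound exposure and expressed relative to vehicle-treated controls. The strain carries defined defects in DNA damage repair.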

Measured: growth inhibition

CCO/C(C)=C(/C(C)=O)C(=O)NC1CCCCC1
inactive: [1] -1.65% | [2] 15.5% | [3] -0.1% | [4] 9.75% | [5] -3.25% | [6] -11.2%

CC1CC(=O)Oc2cc(O)c(O)cc21 (stereo unspecified)
inactive: [1] 11.8% | [2] 7.9% | [3] 7.3% | [4] 4.4% | [5] 14.9% | [6] 16.9%

Cc1cccc(C(=O)O)n1.[Cu+2]
inactive: [1] -20.6% | [2] 7.6% | [3] -19.4% | [4] -69.9% | [5] -27.6% | [6] -11.6%

COC(=O)C1(CC(=O)C(c2ccccc2)c2ccccc2)NC(=S)NC(=O)C1C#N (stereo unspecified)
inactive: [1] 5.6% | [2] 4.65% | [3] -12.8% | [4] -2.7% | [5] 0.55% | [6] -8.9%

CN1C(=O)C(n2[nH]c(=O)n(-c3ccccc3)c2=O)C(=O)N(C)C1=O
inactive: [1] 11.8% | [2] 12.7% | [3] -6.55% | [4] -23.1% | [5] 16.9% | [6] 22.9%

OCC1OC(O)CC1O (stereo unspecified)
inactive: [1] -15.2% | [2] -10.5% | [3] -3.9% | [4] 9.05% | [5] -5.75% | [6] -0.05%

CCOC(=O)C(NC(=O)CC(C)C)(N1CCN(c2cc3c(cc2F)c(=O)c(C(=O)O)cn3C2CC2)CC1)C(F)(F)F (stereo unspecified)
inactive: [1] -5.8% | [2] -26.3% | [3] -0.2% | [4] 12.5% | [5] -24.9% | [6] -17.9%

COc1ccc(NC(=O)CCc2cc(C(C)(C)C)n[nH]2)cc1
inactive: [1] -22.1% | [2] -15.8% | [3] -3.8% | [4] 12.6% | [5] -16.7% | [6] -8.5%

COc1ccccc1C=NC12CC3CC(CC(C3)C1)C2
inactive: [1] -29.2% | [2] -12.6% | [3] 2.55% | [4] 1.9% | [5] -4.2% | [6] -16.6%

CC(C)=CC1CC(=O)C1(C)Sc1ccccc1 (stereo unspecified)
inactive: [1] 26.9% | [2] -1.5% | [3] 24.2% | [4] 12.9% | [5] 4.7% | [6] 2.95%

Nc1ccc([N+](=O)[O-])c(F)c1
inactive: [1] -6.05% | [2] -6.8% | [3] -3.25% | [4] -11.8% | [5] 10.1% | [6] 9.15%

Cc1cc2c(=O)[nH]cnc2[nH]1
inactive: [1] -5.6% | [2] -1.35% | [3] -16.7% | [4] 4.45% | [5] 13.8% | [6] -1.15%

Nc1c(F)c(F)cc(F)c1[N+](=O)[O-]
inactive: [1] 2.6% | [2] -2.7% | [3] 2.55% | [4] 7.6% | [5] 9.6% | [6] 4.35%

CCN(CC)C1(C(F)C(F)(F)F)OCC2(CO1)COC(C(F)C(F)(F)F)(N(CC)CC)OC2 (stereo unspecified)
inactive: [1] -10.1% | [2] -13.4% | [3] -0.4% | [4] 2.3% | [5] 0.8% | [6] 6.6%

CS(=O)(=O)N1COC(=O)[C@@H]1c1ccccc1
inactive: [1] 1.25% | [2] 25.4% | [3] 7% | [4] -3% | [5] 11.2% | [6] 3.05%

O=c1c(Cl)c(Cl)cnn1-c1ccc([N+](=O)[O-])cc1[N+](=O)[O-]
inactive: [1] 5.7% | [2] 6.7% | [3] 3.05% | [4] -4.25% | [5] -0.65% | [6] 5.75%

CN1C2=C(CC3=C1CC(C)(C)CC3=O)C(=O)CC(C)(C)C2
inactive: [1] -18.6% | [2] -12.9% | [3] -20.1% | [4] -4.25% | [5] -27.6% | [6] -34.7%

O=C1C(=C(C(F)(F)Cl)C(F)(F)Cl)C2CCC1C2 (stereo unspecified)
inactive: [1] 12% | [2] -3.35% | [3] 14.3% | [4] 14.6% | [5] 21.2% | [6] 7.7%

CCc1cc(-c2cc(CC)on2)no1
inactive: [1] -3.3% | [2] -14.9% | [3] -12.4% | [4] -1.15% | [5] -19.2% | [6] 1.4%

O=S1(=O)C(c2ccc(F)cc2)=C(O)c2cc3ccccc3nc21
inactive: [1] 29.2% | [2] 30.9% | [3] 27% | [4] 21.4% | [5] -8.85% | [6] 23.2%

N#CCCN(N)S(=O)(=O)c1ccccc1
inactive: [1] 3.7% | [2] 7.65% | [3] 0% | [4] -34.7% | [5] 2.85% | [6] -0.2%

COc1ccc(C(O)/C(=C/n2ccnc2)c2ccccc2)cc1OC (stereo unspecified)
inactive: [1] -23.8% | [2] -17.8% | [3] -15.6% | [4] -5.85% | [5] -7.65% | [6] -25.2%

CC(C)(C)C(=O)/C=C(\OB(F)F)C(C)(C)C
inactive: [1] 2.25% | [2] -5.2% | [3] -9.15% | [4] 26.9% | [5] -15.8% | [6] 5.25%

CC(=O)N(c1ccccn1)c1ccccn1
inactive: [1] -15.3% | [2] -10.2% | [3] -19.9% | [4] -54.5% | [5] 0.5% | [6] -31.2%

CC(C)(C)SCCCCO
inactive: [1] -7.3% | [2] 19.4% | [3] -0.8% | [4] 0.35% | [5] -5.2% | [6] -3.15%

COC(=O)CC1(O)C(C=C(C)C)C(C(=O)OC)C(=O)C(C(=O)OC)C1C(=O)OC (stereo unspecified)
inactive: [1] -10.8% | [2] -7.15% | [3] -28.9% | [4] -3.5% | [5] -32.2% | [6] -1.25%

c1ccc(C2SCSCS2)cc1
inactive: [1] 12.1% | [2] -5.45% | [3] -15.8% | [4] -8.4% | [5] 1.1% | [6] 6.95%

C[C@H](N)[C@@H](O)/C=C/c1ccccc1
inactive: [1] 8% | [2] -16.9% | [3] -0.05% | [4] -4.7% | [5] -9.7% | [6] -8.7%

NC(=Nc1ccc(S(=O)(=O)Nc2cnccn2)cc1)/N=C(/N)Nc1ccc(Br)cc1
inactive: [1] 4.2% | [2] 3.9% | [3] 15.7% | [4] -4.65% | [5] -5.65% | [6] 27.1%

Cc1nc(NCc2ccco2)nc(NCc2ccco2)c1[N+](=O)[O-]
inactive: [1] -14.7% | [2] -18.6% | [3] -5.85% | [4] -22.6% | [5] 27.7% | [6] -13.1%

CCOC(=O)COc1cc2c(cc1C(CC)c1ccccc1)OCO2 (stereo unspecified)
inactive: [1] -7.85% | [2] -1.45% | [3] -3.25% | [4] 5.95% | [5] 9.45% | [6] 2.9%

CC1(O)C=CC2CCC1C2O (stereo unspecified)
inactive: [1] 11.9% | [2] -2.55% | [3] 10% | [4] 19.2% | [5] 0.15% | [6] 19.6%

CC(C)(NC(=O)c1ccccc1)NC(=O)c1ccccc1
inactive: [1] 5.35% | [2] -10.1% | [3] -5.8% | [4] -38.2% | [5] 5.55% | [6] -6.35%

Cn1ccc(=O)c2ccccc21
inactive: [1] 3.1% | [2] -1% | [3] -8.55% | [4] 3.45% | [5] 6.1% | [6] 1.9%

Cc1ccc(S/C=C/C(=O)Nc2ccccc2)cc1
inactive: [1] -10.8% | [2] 13.4% | [3] 7.1% | [4] 43.1% | [5] 2.85% | [6] 5.6%

COc1c(O)c(/C=C/C(=O)NN)cc2ccoc12
inactive: [1] -4.75% | [2] -10.3% | [3] -25.1% | [4] -16.5% | [5] 15.8% | [6] -23.9%

CN(C)[C@@H]1C(=O)C(C(=O)NCNC2CC(C)(C)N(O)C(C)(C)C2)=C(O)C2(O)C(=O)C3=C(O)c4c(O)cccc4[C@@](C)(O)C3CC12 (stereo partly specified)
inactive: [1] -1.2% | [2] 30.6% | [3] 2.55% | [4] -37% | [5] -22.1% | [6] 24.6%

COc1ccc(OC)c(NC(=O)C(=O)NNC(=O)c2sc(NNC(C)=O)nc2C)c1
inactive: [1] 66.7% | [2] 28.8% | [3] 47.4% | [4] 26.5% | [5] 61% | [6] 30.8%

C(#CCOc1ccc2c(c1)OCO2)COc1ccc2c(c1)OCO2
inactive: [1] 29% | [2] 0.8% | [3] -18.8% | [4] -9.05% | [5] -8.8% | [6] 8.3%

[Cu+2].[NH-]C(Cc1ccc(O)cc1)C(=O)O.[NH-]C(Cc1ccc(O)cc1)C(=O)O (stereo unspecified)
inactive: [1] 13.1% | [2] 1.55% | [3] -12.6% | [4] 15.2% | [5] 1.65% | [6] 5%

Cc1cc(C)nc(NC(=O)c2cc(C(=O)O)c(C(=O)Nc3cc(C)cc(C)n3)cc2C(=O)O)c1
inactive: [1] -20.3% | [2] -3.1% | [3] -18.8% | [4] -27.6% | [5] 3.25% | [6] -23.9%
